This test has as its target T1, TALE1-HN (CACNA1C site 1 activator) (Xanthomonas (engineered), UniProt P14727 SEQ:1-983).
T1 chain: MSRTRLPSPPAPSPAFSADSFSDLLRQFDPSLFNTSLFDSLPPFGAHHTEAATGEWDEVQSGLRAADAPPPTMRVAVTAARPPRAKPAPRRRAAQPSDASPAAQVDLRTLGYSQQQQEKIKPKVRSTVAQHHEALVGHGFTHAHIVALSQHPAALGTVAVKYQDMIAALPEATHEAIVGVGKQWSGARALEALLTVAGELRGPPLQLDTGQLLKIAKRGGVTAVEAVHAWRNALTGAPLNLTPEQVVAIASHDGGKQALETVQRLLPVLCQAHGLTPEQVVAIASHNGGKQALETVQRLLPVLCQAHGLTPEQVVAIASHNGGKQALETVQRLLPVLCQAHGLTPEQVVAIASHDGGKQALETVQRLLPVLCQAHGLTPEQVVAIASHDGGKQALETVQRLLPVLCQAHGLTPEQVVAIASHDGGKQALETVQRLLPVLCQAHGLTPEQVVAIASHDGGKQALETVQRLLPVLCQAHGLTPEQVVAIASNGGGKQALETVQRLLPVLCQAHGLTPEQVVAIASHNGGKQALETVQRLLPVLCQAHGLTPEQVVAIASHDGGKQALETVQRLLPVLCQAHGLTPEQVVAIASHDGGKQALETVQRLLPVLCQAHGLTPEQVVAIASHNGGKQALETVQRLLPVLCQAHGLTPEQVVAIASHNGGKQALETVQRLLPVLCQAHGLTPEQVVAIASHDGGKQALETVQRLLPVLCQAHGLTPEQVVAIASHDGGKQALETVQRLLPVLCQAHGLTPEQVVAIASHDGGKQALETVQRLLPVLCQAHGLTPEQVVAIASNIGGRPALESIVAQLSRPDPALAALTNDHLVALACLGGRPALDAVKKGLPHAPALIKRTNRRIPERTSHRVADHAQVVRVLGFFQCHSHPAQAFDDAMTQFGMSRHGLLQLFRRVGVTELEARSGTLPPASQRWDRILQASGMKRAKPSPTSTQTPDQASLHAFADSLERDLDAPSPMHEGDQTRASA
Description: cell_activity; luciferase reporter. The note with it: tags: VP64, 2A-GFP; dsDNA, one strand shown. The protocol:
TALEs using NN, NK, NH, and HN as the G-targeting RVD were synthesized to target two distinct 18 bp target sites in the human CACNA1C locus. Changes in mRNA are measured using qRT-PCR as described previously. VP64, VP64 transcription activation domain. All results are collected from three independent experiments in HEK 293FT cells. Error bars indicate s.e.m.; n=3. FIG. 19(b) discloses SEQ ID NOS 63 and 62, respectively, in order of appearance.
To determine whether NH and HN are suitable replacements for NN as the G-specific RVD, specificity and activity strength of NN, NK, NH, and HN were directly compared. Two 18 bp targets within the CACNA1C locus in the human genome were chosen and four TALEs for each target were constructed, using NN, NK, NH, or HN as the G-targeting RVD (FIG. 19a). […] For each CACNA1C target site, four luciferase reporters were constructed: wild type genomic target, and wild type target with 2, 4, or all guanines mutated into adenines (FIG. 19a, G-to-A reporters), and compared the activity of each TALE using these reporters (FIG. 19a). […] Thus, focus was placed on the RVDs NN, NK, and NH in subsequent experiments to assess their usefulness in modulating transcription at endogenous human genome targets.
A general note: Reporter assays use an easily measured gene product as a stand-in for the process of interest.
For TCAACCCCTGCCGGCCCA, the binding signal was 30.8 % reduction vs wild-type site.

The values above are taken from patent US20140271602, “NUCLEOTIDE-SPECIFIC RECOGNITION SEQUENCES FOR DESIGNER TAL EFFECTORS” (THE BROAD INSTITUTE INC., published 2014).
